20 molecules from PubChem BioAssay (Tox21) can be followed below.

Assay [1] in a line: A CellTox Green Cytotoxicity Assay to monitor cytotoxicity in HepG2 cells - 0 hour (AID 1224882). Further: nearly all actives have a fitted effect of over 35% in size. In outline: (§1)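 HepG2 cells, 600/well, preincubated 5 h with CellTox Green dye, then exposed to Tox21 compounds in DMSO at 37 C for up to 40 h. Dead-cell DNA fluorescence read at the indicated time point.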
Assay [2] is described as follows: A CellTox Green Cytotoxicity Assay to monitor cytotoxicity in HepG2 cells - 32 hour (AID 1224883). Further: nearly all actives have a fitted effect of over 50% in size. In outline: as §1
Assay [3] can be described thus: qHTS RealTime-Glo MT Cell Viability Assay in HepG2 cells - 16 hour (AID 1224885). Further: nearly all actives have a fitted effect of over 50% in size. In outline: (§2)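 HepG2 suspension premixed with RealTime-Glo reagents is plated at 600 cells per well and left 5 h at 37 C/5% CO2. Compounds in DMSO then go in, and bioluminescence reflecting viable cell number is recorded over 40 h.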
In general terms: In qHTS, concentration-response curves come from the screen itself.

A short description of assay [4]: qHTS RealTime-Glo MT Cell Viability Assay in HEK293 cells - 24 hour (AID 1224886). Further: nearly all actives have a fitted effect of over 50% in size. In outline: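 Reads taken at 0, 8, 16, 24, 32 and 40 h from the same wells. HEK293 cells (600/well) carried RealTime-Glo reagents from seeding, with compound added after a 5 h settle at 37 C.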
Assay [5] is described as follows: qHTS RealTime-Glo MT Cell Viability Assay in HEK293 cells - 8 hour (AID 1224887). Further: nearly all actives have a fitted effect of over 50% in size. In outline:
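600 cells/well were plated with the nonlytic NanoLuc/prosubstrate reagent, pre-incubated 5 h, then given 23 nL of compound in DMSO. Incubation at 37 C for 40 h, with luminescence from viable-cell-reduced substrate read repeatedly from 0 h.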

Assay [6] in a line: A CellTox Green Cytotoxicity Assay to monitor cytotoxicity in HepG2 cells - 8 hour (AID 1224890). Further: nearly all actives have a fitted effect of over 45% in size. In outline:
as §1

Assay [7] is described as follows: A CellTox Green Cytotoxicity Assay to monitor cytotoxicity in HEK293 cells - 8 hour (AID 1224884). Further: nearly all actives have a fitted effect of over 35% in size. In outline: (§3)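 HEK293 cells, 600/well, were preincubated 5 hours and then exposed to compounds at 37 C for up to 40 hours. A cell-impermeant cyanine dye staining dead-cell DNA was read by fluorescence at 0, 8, 16, 24, 32 and 40 h time points.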
Assay [8] is described as follows: qHTS RealTime-Glo MT Cell Viability Assay in HepG2 cells - 0 hour (AID 1224889). Further: nearly all actives have a fitted effect of over 50% in size. In outline: as §2
The nature of assay [9]: A CellTox Green Cytotoxicity Assay to monitor cytotoxicity in HEK293 cells - 16 hour (AID 1224888). Further: nearly all actives have a fitted effect of over 35% in size. In outline:
as §3

Records with an inconclusive call do not appear. Calls of active or inactive are those of the source. The call rests on the fitted dose curve; in most records, active means well fitted curve in the direction sought with a large enough effect in the repeat runs; inconclusive means weak or mixed curves; inactive means no such curve, though single readings can be large; an effect the other way counts as inactive or inconclusive.
Potency means the concentration at half of the fitted maximal effect.

For the molecule `Cc1c([N+](=O)[O-])cc2c(c1[N+](=O)[O-])C(C)(C)CC2(C)C`, the Potency result in [1], in [2], in assay [3], in [4], in assay [5] and in [6] was “inactive” throughout.
Turning to `Cc1ccc([N+](=O)[O-])[c]2c1[O][Hg]2`, the Potency entry in assay [1], in assay [7] and in [8] was “inactive” throughout. The Potency in assay [3] was 2.39 µM (active); in assay [4], 3.38 µM (active); in assay [5] it was 3.79 µM (active); in assay [6], 3.79 µM (active).
Consider `CCN1CCC2(CC1)COc1cc3c(cc12)N(C(=O)c1ccc(-c2ccc(-c4nnc(C)o4)cc2C)cc1)CC3`, for which the Potency entry in [1] was “inactive”. For the same molecule, the Potency in assay [2] was 45.2 µM (active); in assay [7], 50.7 µM (active); in assay [3], 45.2 µM (active); in assay [4], 12.7 µM (active); in [5] it was 20.2 µM (active); in assay [6], 50.7 µM (active).
On to `O=C(NC(=O)c1c(F)cccc1F)Nc1ccc(Oc2ccc(C(F)(F)F)cc2Cl)cc1F`, for which the Potency result in assay [1], in [2], in [7], in assay [3], in assay [9] and in assay [8] was “inactive” each time. In addition, the Potency in assay [4] is 24.5 µM (active).
Take `CC#C[C@]1(O)CC[C@H]2[C@@H]3C[C@H](C)C4=CC(=O)CC[C@]4(C)[C@H]3CC[C@@]21C`: the Potency result in [1], in [2], in assay [7], in [3], in [5] and in assay [9] was “inactive” throughout. For the same molecule, the Potency entry in [6] was “inactive”. Moreover, in assay [8], the Potency is 2.68 µM (active).
As to `Oc1ccc([C@H]2CNCc3c2ccc(O)c3O)cc1O`, the Potency in assay [2], in assay [7], in assay [9] and in [6] was 26.8 µM (active) throughout. The Potency entry in assay [4] and in assay [8] was “inactive” throughout.
Turning to `CN(C)c1ccc(N)cc1`, the Potency result in assay [1], in assay [7], in assay [9], in assay [8] and in assay [6] was “inactive” throughout. For the same molecule, the results for the Potency in [4] and in [5] were 42.6 µM (active) and 24 µM (active), respectively.
For the molecule `O=C(NC(=O)c1ccccc1Cl)Nc1ccc(OC(F)(F)F)cc1`, the Potency result in assay [1], in assay [2], in assay [7], in assay [3], in assay [5] and in assay [9] was “inactive” in each case. Further, in [8], the Potency result is “inactive”.
`O=C(N[C@@H]1N=C(c2ccccc2F)c2cccc3c2N(CC3)C1=O)c1cc2ccccc2[nH]1`: the Potency in [1] was 26.8 µM (active); in assay [2], 19 µM (active); in assay [7] it was 9.52 µM (active); in assay [9], 5.35 µM (active); in assay [6], 21.3 µM (active). The Potency entry in [4], in assay [5] and in [8] was “inactive” each time.
Regarding `CC1=C2C[C@H]3[C@@H](CC=C4C[C@@H](O)CC[C@@]43C)[C@@H]2CC[C@]12O[C@@H]1C[C@H](C)CN[C@H]1[C@H]2C`, the Potency result in assay [1], in assay [7], in [3], in [9] and in assay [6] was “inactive” in each case. Besides, the Potency was 26.8 µM (active) in assay [2] and 16.9 µM (active) in assay [4].
`FC(F)C(F)(F)OCC(Cn1cncn1)c1ccc(Cl)cc1Cl` (stereo not given): the Potency entry in assay [1], in assay [7] and in assay [9] was “inactive” in each case. Also, the Potency in [2] was 48.7 µM (active); in assay [4] it was 21.7 µM (active).
For `N#CCCl`, the Potency entry in assay [1], in [2], in assay [7], in assay [3], in assay [5] and in assay [9] was “inactive” each time. In addition, the Potency result in [8] and in assay [6] was “inactive” throughout.
Consider `COP(=O)(OC)O/C(=C\Cl)c1cc(Cl)c(Cl)cc1Cl`, for which the Potency entry in assay [1], in assay [7], in assay [4], in assay [5] and in [9] was “inactive” in each case.
As to `COc1cnc(OC)n2nc(NS(=O)(=O)c3c(OCC(F)F)cccc3C(F)(F)F)nc12`, the Potency entry in assay [1], in assay [7], in [3], in [4], in assay [5] and in [9] was “inactive” each time. Moreover, in assay [6], the Potency entry was “inactive”.
Regarding `CC(Cc1ccc(O)cc1)NCC(O)c1cc(O)cc(O)c1` (stereo not given), the Potency entry in assay [1], in [7], in assay [3], in [4], in [5] and in assay [9] was “inactive” in each case. In assay [8], the Potency result is “inactive”.
For the molecule `Oc1cc(Cl)cc(Cl)c1`, the Potency entry in [1], in [2], in [7], in assay [3] and in [8] was “inactive” throughout.
`CC(=O)[O-].CC(=O)[O-].CC(=O)[O-].[Cr+3]`: the Potency result in assay [1], in [7], in [3], in [4], in [5] and in [9] was “inactive” in each case. The Potency entry in assay [8] and in assay [6] was “inactive” throughout.
Turning to `c1ccc(Nc2ccc(Nc3ccccc3)cc2)cc1`, the Potency result in assay [1], in assay [2], in assay [3], in [8] and in assay [6] was “inactive” in each case. For the same molecule, the Potency in [4] is 21.8 µM (active); in assay [5], 15.4 µM (active).
Turning to `O=S1(=O)OCC2C(CO1)C1(Cl)C(Cl)=C(Cl)C2(Cl)C1(Cl)Cl` (stereo not given), the Potency entry in assay [1], in [7], in assay [9], in assay [8] and in assay [6] was “inactive” throughout. Also, the Potency in assay [4] is 19.5 µM (active).
Regarding `COc1ccc(Cc2nccc3cc(OC)c(OC)cc23)cc1OC`, the Potency entry in assay [1], in assay [7], in assay [9], in assay [8] and in [6] was “inactive” throughout. The Potency in [4] and in assay [5] was 4.77 µM (active) each time.
